In the library only some 19% were active in any assay of this set; here they are far more common.
TGFb inhibitor – inhibitors of TGF-b signaling; HepG2 CAGA-GFP TGF-b/SMAD3 reporter, GFP fluorescence, 18 h; TGF-beta stimulated, 500 pg/mL final; Potency, µM (series often up to 46.1 µM), usual class: inhibitors; actives 1.2% (n = 410,000); further: nearly all actives have a fitted effect of over 65% in size
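Read-out: total well GFP (ex488/em500-530) summed from mean per-cell fluorescence. Cells: HEPG2 CAGA-GFP, 1% FBS DMEM, 18 h at 37 degrees C with 500 pg/mL final TGF-beta. Unstimulated wells served as the full-inhibition control; stimulated DMSO wells = 0%.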
DT40 TDP1 CPT – DT40-hTDP1 cell growth loss with CPT; chicken DT40 Tdp1-/-;hTDP1 cells + 20 nM CPT, ATP luminescence, 48 h; Potency, µM (titrated, usually from 46.2 µM), most hits filed as inhibitors; actives 12% (n = 420,000); AID 686979; further: nearly all actives have a fitted effect of over 55% in size
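Chicken DT40 Tdp1-/- cells complemented with human TDP1, 400 cells/well, exposed to compounds plus 20 nM camptothecin for at least 48 h at 37 C; viability read as ATP content by CellTiter-Glo luminescence.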
IL1B secr inh – inhibitors of inflammasome signaling (IL-1 beta secretion); THP-1 LPS/ATP IL-1B secretion, AlphaLISA, 16 h; hits give low values; activity change, % at 57.5 µM; actives 4.7% (n = 360,000); AID 743279; in the data active means activity change below about -50%; inconclusive means mostly about -30% to -49%
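THP-1 cells pretreated 1 hr with compounds (up to 57.5 uM final), then stimulated with LPS (250 ng/mL final) plus ATP (1.25 mM final); secreted IL-1B measured by AlphaLISA after 16 hr, decreased signal indicating inhibition.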
HepG2 tox – counter-screen for TGF-b inhibitors: cytotoxicity in HepG2 cells; HepG2 CAGA-GFP viability, ATP luminescence, 18 h; Potency, µM (titrated, usually from 46.1 µM), actives largely listed as cytotoxic; actives 0.76% (n = 410,000)
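CellTiter-Glo luminescence gave cytotoxicity after 18 hours at 37 degrees C. The cells were HepG2 CAGA-GFP in 1% FBS DMEM, stimulated with 500 pg/mL TGF-beta after compound addition. %Activity was normalised to no-cell wells (complete cell-killing) and DMSO (no toxicity), and curves were fitted and classified.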
TDP1 inh – inhibitors of human tyrosyl-DNA phosphodiesterase TDP1 | Q9NUW8 | recombinant TDP1, AlphaScreen DNA substrate cleavage | actives 0.28% (n = 350,000) | Potency, µM (titrated, usually from 130 µM), actives largely listed as inhibitors | AID 485290; further: nearly all actives have a fitted effect of over 40% in size
Target sequence (Q9NUW8 whole entry, looked up): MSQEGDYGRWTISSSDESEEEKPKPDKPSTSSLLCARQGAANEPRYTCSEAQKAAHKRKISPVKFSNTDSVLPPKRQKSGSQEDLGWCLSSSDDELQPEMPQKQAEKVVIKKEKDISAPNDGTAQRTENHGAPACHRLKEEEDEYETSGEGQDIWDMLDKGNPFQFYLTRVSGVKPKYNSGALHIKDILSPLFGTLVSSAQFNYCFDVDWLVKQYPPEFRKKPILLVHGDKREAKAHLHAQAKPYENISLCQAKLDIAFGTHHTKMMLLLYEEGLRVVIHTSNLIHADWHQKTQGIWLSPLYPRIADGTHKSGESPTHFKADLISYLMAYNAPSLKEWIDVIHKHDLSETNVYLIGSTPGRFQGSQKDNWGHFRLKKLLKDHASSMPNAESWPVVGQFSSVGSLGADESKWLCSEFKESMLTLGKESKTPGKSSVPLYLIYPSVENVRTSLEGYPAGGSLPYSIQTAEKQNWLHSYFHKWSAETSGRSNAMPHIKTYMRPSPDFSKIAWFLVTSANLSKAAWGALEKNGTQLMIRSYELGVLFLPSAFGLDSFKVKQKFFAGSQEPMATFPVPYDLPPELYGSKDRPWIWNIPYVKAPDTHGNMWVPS
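Steps: enzyme plus compound, 15 min RT; add biotin/phosphotyrosine-FITC oligonucleotide (15 nM final), react 5 min; add donor/acceptor beads (10 ug/ml final), 10 min; read AlphaScreen. Tdp1 at 1 nM final.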
TDP1 cell noCPT – qHTS for Inhibitors of human tyrosyl-DNA phosphodiesterase 1 (TDP1): qHTS in cells in absence of CPT. actives 15% (n = 420,000). Potency, µM (doses to about 46.2 µM), hits mostly inhibitors. DT40 Tdp1-/- hTDP1 cells, no CPT, ATP luminescence, 48 h; further: nearly all actives have a fitted effect of over 55% in size
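DT40 Tdp1-/-;hTDP1 cells, no CPT (DMSO vehicle only), 400 cells/well; compounds pin-transferred; ≥48 hr, 37 °C; CellTiter-Glo 30 min RT dark, luminescence read.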
Numbers stand for hits; i = inactive; ? = inconclusive; nt = no result shown; [ ] = remark or other dose. Unless noted, the call rests on the fitted dose curve; in most records, active means well fitted curve in the direction sought with a large enough effect; inconclusive means small, poorly fitted or top-dose-only effect, or another doubt; inactive means no such curve, though single readings can be large; an effect the other way counts as inactive or inconclusive.

SMILES | TGFb inhibitor | DT40 TDP1 CPT | IL1B secr inh | HepG2 tox | TDP1 inh | TDP1 cell noCPT
CCC(=Nc1ccccc1OC)C1=C(O)CC(c2ccccc2)CC1=O (stereo not drawn) | i | 6.5µM | i | i | i | 5.8µM
CCOC(=O)c1c(NC(=O)CCCOc2ccc(Cl)cc2)sc2c1CCC2 | i | i | nt | i | i[2.28 µM] | i
Cc1csc2ncnc(N3CCN(C(=O)Nc4ccc(OC(F)(F)F)cc4)CC3)c12 | ? | 10µM | -71 | i | i | 5.8µM
Cc1cccc(OCC(=O)Nc2ccc(N3CCN(C(=O)c4ccco4)CC3)cc2)c1 | ? | 18µM | -54 | i | i | 21µM
O=C(Nc1ccc(Cl)cc1)c1ccc2c(c1)N(Cc1ccccc1)CCS2 | i | 14.6µM | nt | i | i | ?
CCN1C/C(=C/c2cccc([N+](=O)[O-])c2)C(=O)/C(=C/c2cccc([N+](=O)[O-])c2)C1 | ? | 0.581µM | -106.5 | i | i | 0.731µM
CN1C(=O)[C@H]2[C@@H](c3ccc(C(F)(F)F)cc3)N[C@]3(CCCN(CC4CCCCC4)C3=O)[C@H]2C1=O | i | 20.6µM | i | i | nt | 10.3µM
CC(=O)Nc1nc(NC(=O)/C=C/c2ccccc2)n(-c2ccccc2)n1 | i | 12µM | i | i | i | 8.2µM
Cc1ccc(NC(=O)c2cc3c(s2)CCCC3)cc1 | i | ? | -53 | i | i | i
CC(C)(C)c1ccc(-c2nnc(-c3ccccc3NC(=O)c3ccc(F)cc3F)o2)cc1 | i | ? | nt | i | i | ?
CNC(=O)/C(C#N)=C/c1c(N2CC(C)OC(C)C2)nc2ccccn2c1=O (stereo not drawn) | i | i | i | i | i | i
COc1ccc(NC(=O)CC2SC(=Nc3ccccc3)NC2=O)cc1 (stereo not drawn) | i | ? | i | i | i | ?
CCN(CC)S(=O)(=O)c1ccc2c(c1)nc(CCC(=O)O)n2CC | i | i | i | i | i | i
Cc1cccc(N2CCN(c3nc4ccc(C(=O)c5ccccc5)cc4n4cnnc34)CC2C)c1 (stereo not drawn) | i | 18µM | nt | i | i | 13µM
Cc1ccc(C(=O)NN2C(=O)C3C4C=CC([C@@H]3C2=O)C42CC2)cc1 (stereo partly drawn) | i | i | i | i | nt | i
COC(=O)c1ccc(CN2C(=O)NC3(CCC(C)CC3)C2=O)cc1 (stereo not drawn) | i | i | i | i | i | i
CCCCNC(=O)c1sc2ncnc(N3CCc4ccccc4C3)c2c1C | i | 15µM | i | i | i | 8.2µM
Oc1ccc(-c2cnns2)c(O)c1 | i | 4.1µM | ? | i | i | 4.6µM
O=[N+]([O-])c1cc(S(=O)(=O)NCCN2CCOCC2)ccc1Cl | i | i | -83.7 | i | i | i
O=C(NCC1COc2ccccc2O1)c1cc(S(=O)(=O)N2CCOCC2)c(Cl)cc1Cl (stereo not drawn) | i | ? | i | i | i | i
CC(C)(C)NC(=O)COC(=O)c1ccc2c(c1)C(=O)N(Cc1ccco1)C2=O | i | i | i | i | i[0.0935 µM] | i
Cc1cccc(C)c1-n1nnnc1C1(Nc2ccccc2)CCCCC1 | ? | ? | ? | i | i | ?
Cn1c(=O)c(NC2CCCCC2)c2c3c(cccc31)C(=O)c1ccccc1-2 | i | ? | -66 | i | i | ?
CC(=O)OC1CCC2(C)C3CCC4(C)C(C(C)=O)CCC4C3CC3OC32C1 (stereo not drawn) | i | ? | i | i | nt | ?
O=C1CC(c2ccccc2)CC(O)=C1C=NCc1ccccc1Cl (stereo not drawn) | i | 2.3µM | i | i | i | 2.3µM
SMILES | TGFb inhibitor | DT40 TDP1 CPT | IL1B secr inh | HepG2 tox | TDP1 inh | TDP1 cell noCPT
CCCCN(Cc1ccccc1)C(=O)c1oc(=O)c2ccccc2c1-c1ccc(C)cc1 | ? | 21µM | nt | i | i | ?
CC(=O)Nc1ccc(SCC(=O)Nc2ccccc2-c2ccccc2)cc1 | i | ? | i | i | i | 23µM
COc1ccc(OCC(=O)Nc2ccc3c(c2)nc(CCN2CCOCC2)n3C)cc1 | i | i | i | i | i | i
O=Cc1ccccc1C=O | nt | 9.4µM | nt | nt | nt | ?
CCOC(=O)[C@]12CCC=C1N(Cc1ccccc1)C(=O)[C@H](CC(=O)NCc1cccc3ccccc13)C2 | nt | ? | i | nt | nt | ?
CCN(CC)C(=O)[C@H]1C[C@H](CC(=O)NCCC2=CCCCC2)C(=O)N2CCc3c([nH]c4ccc(Cl)cc34)[C@]12C | ? | 16.4µM | -54.1 | i | i | 20.6µM
COc1cc(NC(=O)C(CC(C)C)NS(=O)(=O)c2ccc3c(c2)CCN3C(C)=O)cc(OC)c1 (stereo not drawn) | ? | i | nt | i | i | i

Bioassay records deposited in PubChem by National Center for Advancing Translational Sciences (NCATS).
